Compound activity as filed in PubChem.
CHRM1 PAM – human M1 muscarinic receptor positive allosteric modulators, primary screen, CHO-K1 cells, Fluo-8 calcium fluorescence, 1536-well; Muscarinic acetylcholine receptor M1 (Homo sapiens), P11229; actives 0.088% (n = 360,000); CHO-K1 hM1, ACh EC20; 0% = ACh EC20, 100% = maximal ACh; activation, % at 3 µM; in the data active means activation above about 19%, passing the limit was not always enough
Target sequence (P11229 whole entry, looked up): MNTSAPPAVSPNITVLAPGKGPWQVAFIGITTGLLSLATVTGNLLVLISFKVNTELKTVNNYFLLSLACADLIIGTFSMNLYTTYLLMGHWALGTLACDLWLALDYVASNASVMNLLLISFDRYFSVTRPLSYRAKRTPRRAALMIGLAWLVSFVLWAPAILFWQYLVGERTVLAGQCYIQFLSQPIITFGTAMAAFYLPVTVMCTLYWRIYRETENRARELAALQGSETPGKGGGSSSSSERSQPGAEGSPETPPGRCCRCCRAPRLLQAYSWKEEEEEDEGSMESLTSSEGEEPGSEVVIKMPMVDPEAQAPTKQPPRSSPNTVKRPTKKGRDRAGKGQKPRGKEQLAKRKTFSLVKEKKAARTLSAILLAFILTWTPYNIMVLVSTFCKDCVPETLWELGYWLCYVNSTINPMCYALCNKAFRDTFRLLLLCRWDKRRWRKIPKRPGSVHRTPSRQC
M1 PAM parental – nonselective calcium activators in parental CHO-K1 cells, primary screen, counter-screen for M1 PAM project, cell-based, Fluo-8 calcium fluorescence, full deck, 1536-well. actives 0.02% (n = 360,000). activation, % at 3 µM. ATP EC20; 0% at ATP EC20, 100% at ATP max;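 active means activation above the run cutoff, the mean activation of all test compounds plus 3 SD, cut at about 40% in these data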;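 further: peak over basal fluorescence ratio in a 140 s read after ATP addition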
M1 ag parental – counter-screen for M1 agonists: effect in parental CHO-K1 cells; Fluo-8 calcium fluorescence; scaled to maximal ATP response, vehicle zero; activation, % at 3 µM; actives 0.48% (n = 360,000); AID 602248, 2012; in the data active means activation above about 15%;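 further: untransfected CHO-K1 host cells lacking M1 receptor as counterscreen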
CHO-K1 Ca antag – counter-screen for M1 antagonists: effect in parental CHO-K1 cells | ATP-induced calcium, Fluo-8 fluorescence | inhibition, % at 3 µM | actives 0.6% (n = 360,000) | AID 602250;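 active means inhibition above a per-plate cutoff, the plate's mean sample inhibition plus 3 SD, cut at about 24% in these data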;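 further: 0% = DMSO plus EC80 ATP and 100% = DMSO alone without ATP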
M1 ag – human M1 muscarinic receptor agonists, primary screen, Fluo-8 calcium fluorescence, CHO-K1 cells, HTS. CHO-K1 hM1, agonist mode; 0% DMSO, 100% acetylcholine EC100. activation, % at 3 µM. actives 0.33% (n = 360,000);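 active means activation above the run's mean compound activation plus 3 SD, cut at about 16% in these data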;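 further: peak over basal fluorescence ratio within a 140 s kinetic read after compound addition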
M1 antag – human M1 muscarinic receptor antagonists, primary screen, CHO-K1 cells, Fluo-8 calcium fluorescence, 1536-well. inhibition, % at 3 µM. CHO-K1 hM1, ACh EC80 antagonist. actives 1.3% (n = 360,000). AID 588852, 2011;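 active means percent inhibition above its own plate's cutoff, namely the mean of that plate's compound wells plus 3 SD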;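 further: peak over basal fluorescence ratio during 140 s after agonist addition; 0% = ACh EC80 plus DMSO and 100% = DMSO alone without agonist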
* hit, by the source's call; . = not tested or not shown. Shown are actives, neighbours in structure and some others; about 2.3% of the full set was active somewhere.

SMILES	CHRM1 PAM	M1 PAM parental	M1 ag parental	CHO-K1 Ca antag	M1 ag	M1 antag
CCOC(=O)Nc1ccc2c(c1)N(C(=O)CN1CCN(C)CC1)c1ccccc1S2	-20.8	17.4	2.0	-6.5	-7.3	75.4*
CN(Cc1c(F)cccc1Cl)C(=O)c1ccc(NS(=O)(=O)c2ccc3[nH]c(=O)[nH]c3c2)cc1	9.4	-2.3	0.6	-11.4	-4.6	-10.7
O=C(Nc1ccc(Oc2cccnc2)cc1)C1CCN(Cc2cccc(Cl)c2)CC1	0.5	12.9	6.6	-2.9	-3.5	-0.6
C=CS(=O)(=O)N(Cc1ccccc1Br)[C@H](CO)CC(C)C	-10.5	7.5	-0.2	-11.0	-10.7	14.7
O=C(Nc1ccc(S(=O)(=O)N2CCCCC2)cc1)c1ccc(CN2CCc3ccccc3C2)cc1	-11.6	-4.0	0.2	33.2*	-3.6	26.6
CC(C)(C)NC(=O)CSc1nnc(-c2ccncc2)o1	4.4	1.4	-0.2	24.7*	-3.0	-3.4
CN(CC(=O)Nc1ccccc1Cl)C(=O)COC(=O)/C=C/c1ccccc1	12.4	-20.1	0.8	-6.1	2.0	2.0
Cn1c(=O)[nH]c2c(nc(-c3ccc(Cl)cc3)n2C)c1=O	11.7	21.0	1.8	28.7*	-1.2	-18.7
Cc1ccc2c(c1)[nH]c1c(=O)n(Cc3ccco3)cnc12	13.1	6.6	2.2	0.3	2.0	-28.0
COc1ccc(S(=O)(=O)N2CCN(C(=O)C3COc4ccccc4O3)CC2)cc1 (centres undefined)	-28.1	12.3	6.4	-23.5	-6.0	89.0*
CN(C)CCOc1cc(Cl)cc(Cl)c1	-8.8	10.0	0.4	1.0	-10.4	-5.4
COc1cccc(C2=Cc3ccc(F)cc3C(CC(C)=O)N2c2ccc(C#CC3(O)CCCCC3)cc2)c1 (centres undefined)	.	45.7*	1.8	-27.6	.	.
Cc1cc(OCc2nc3ccccc3s2)ccc1N	11.0	9.3	1.2	3.0	-1.2	-11.8
Cc1cccc(Nc2nc3c(c(=O)n(C)c(=O)n3C)n2CC(O)CO)c1 (centres undefined)	-6.0	-7.4	0.1	24.6*	-0.4	9.3
CCOC(=O)c1cc(=O)c2ccc(OCC(=O)Nc3ccc(F)cc3)cc2o1	8.5	9.9	24.9*	-1.4	10.5	-8.4
O/N=C(\c1ccccc1)c1nccc2ccccc12	16.2	-3.2	0.6	-3.4	-0.4	-4.9
NCC(O)CN(c1ccccc1)c1ccccc1 (centres undefined)	-4.4	-9.3	-0.4	11.9	-4.8	6.7
O=C(COc1ccc(Br)cc1CNCCc1ccccc1)NCc1ccccc1	-16.1	0.7	4.7	0.9	-3.0	36.2*
N#C/C(C(=O)NCc1ccccc1)=C1/N=C(NC(=O)c2ccco2)c2ccccc21	5.9	17.6	17.0*	-3.9	-3.1	-6.7
Cc1cc(=S)cc(C)n1CCCO	-1.8	-3.9	0.0	28.6*	-7.0	5.8
OCCNc1nc2nonc2nc1NCCO	5.8	13.2	0.3	-5.3	-5.3	-1.9
CCC(C)NC(=O)c1ccc(NC(=O)C2=C(C)OCCS2)cc1 (centres undefined)	-0.6	-4.1	0.0	-4.4	-2.9	2.1
CC(=O)N1CCc2cc(S(=O)(=O)N3CCc4ccccc4C3)ccc21	13.9	19.8	0.9	-8.8	-1.7	-6.5
O=C(C1COc2ccccc2O1)N1CCN(c2ccccc2Cl)CC1 (centres undefined)	9.0	15.3	-0.1	-2.3	-5.8	-11.3
Cc1ccc(C)c(C(=O)CN2C(=O)NC3(CCCCCC3)C2=O)c1	1.8	10.8	2.8	-10.8	-7.3	-6.3
